Bioassay records deposited in PubChem by National Center for Advancing Translational Sciences (NCATS).
This excerpt belongs to a sample that is enriched for hits.
Pf Dd2 inh – Plasmodium falciparum Dd2 growth inhibition; P. falciparum Dd2 growth, SYBR Green, 72 h; Potency, µM (series often up to 28.9 µM), without a hit: top-dose activity, negative = inhibition, actives largely listed as inhibitors; actives 4.3% (n = 120,000); AID 1347417; active = well fitted inhibition curve with a large enough effect;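 note: plate controls were DMSO vehicle for no effect and reference drug for full effect; nearly all actives have a fitted effect of over 65% in size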
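Infected erythrocytes (Dd2, 0.3% parasitemia, 2.5% hematocrit final) are added to compound in RPMI-1640/Albumax II medium, grown 72 h at 37C in low oxygen, then lysed with saponin/Triton-X containing SYBR Green and read by fluorescence.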
Numbers without * were called inactive; i = inactive; [ ] = dose if it differs, or a comment. Potency is the fitted concentration of half-maximal effect.

SMILES | Pf Dd2 inh
CN1CC2(CCN(Cc3ccc(-c4ccc(Cl)cc4)o3)C2)OC1=O (stereo not given) | 1.6%
Cc1nc(-c2ccc(S(=O)(=O)N3CCN(c4ccc(F)cc4)CC3)cc2)co1 | 14.7%
Cc1ccccc1Nc1c(-c2ccc(N3CCOCC3)cc2)nc2ccc(Br)cn12 | 8.91µM*
CCn1cc(CN2CCCC(c3nc(-c4cccnc4)no3)CCNC(=O)CC2)c(C)n1 (stereo not given) | i
CCc1ccc(NC(=O)Cn2cccc2-c2nc(-c3ccc(OC)c(F)c3)no2)cc1 | 2µM*
Cc1noc(CN2CCc3nc(-c4ccc(F)cc4F)[nH]c3C2)n1 | -6.9%
COc1ccccc1NC(=O)CSc1ncc2c(n1)-c1cc(Cl)ccc1N(C)S2(=O)=O | -4.8%
Cc1ccc(C(=O)c2oc3ccccc3c2NC(=O)COc2ccc(C(C)C)cc2)cc1 | 38.1%
CN1C(=O)[C@@H]2C[C@@H](O)CN2C2(CN(Cc3cccs3)C2)C1=O | 24.7%[44.1 µM]
Cc1cnc(C2CC2)n1CCNS(=O)(=O)c1ccccc1F | -17.2%
CCOc1ccccc1NC(=O)C1=C(C)Nc2ncnn2C1c1cccs1 (stereo not given) | 1.1%
CC(C)C1=NOC2(CCN(C(=O)c3ccc(C(F)(F)F)cc3)C2)C1 (stereo not given) | 13.7%
Cc1nncn1C1CCN(S(=O)(=O)c2cccs2)CC1 | 3.8%
CO[C@H]1C(=O)N(C(C)C)[C@H]1C1CCN(C(=O)Cn2ccc(C)n2)CC1 | -12.4%
CCCCN(CC)C(=O)c1nnn2cc(-c3ccc(Cl)cc3)[nH]c(=O)c12 | 86.6%
CC(C)c1ccc(N2C(=O)N[C@@H]3CCN(S(=O)(=O)c4cccs4)[C@@H]3C2=O)cc1 | 2.7%[44.1 µM]
COc1ccc(-c2cc(N3CCCC(NC(=O)c4ccc5[nH]ccc5c4)C3)n[nH]2)cc1 (stereo not given) | 10µM*
COc1cncc(Nc2cnc3ccc(-c4ccc(OC)c(OC)c4)nn23)c1 | 0.891µM*
CCc1ccc(NC(=O)CSc2nc(-c3ccccc3)c(C#N)c(=O)[nH]2)cc1 | 14.2%
COC(=O)c1ccc(NC(=O)Nc2nnc(N(C)C3CCCCC3)s2)cc1 | -20.2%
CCOC(=O)c1ccc2c(c1)N(Cc1cc(C)ccc1C)C(=O)c1ccccc1S2(=O)=O | i
CCC(C)NC(=O)c1sc2nc(C)c(C(=O)Nc3ccc(Cl)cc3)c(-c3ccc(Br)cc3)c2c1N (stereo not given) | 18.0%
COc1ccccc1CNC(=O)C(C)n1c(=O)cc(-c2ccccc2)c2c(C)nn(C)c21 (stereo not given) | -29.6%
Cn1cccc1C(=O)N1CCC2(CC1)CN(C1CCC1)CC2CO (stereo not given) | -9.3%
O=C(Cn1cc(SCc2cccc(C(F)(F)F)c2)c2ccccc21)N1CCCCCC1 | -12.8%
SMILES | Pf Dd2 inh
Cc1ccccc1Nc1c2c(nc3nncn13)CCC2 | -9.6%
COc1ccc(NC(=O)N2Cc3[nH]cnc3C[C@H]2c2nc(-c3ccc(F)cc3)no2)cc1 | i
COc1ccc(CNC(=O)N2CCC(Oc3ccc(-c4noc(C5CC5)n4)cc3)C2)cc1 (stereo not given) | 59.3%[5.79 µM]
COCCCNc1ncnc2onc(-c3ccc(F)cc3)c12 | 123.2%
CCCN1CCN(CCCNC(=O)c2cc3c(=O)[nH]c4ccccc4c3s2)CC1 | 12.6µM*
CCC1=C(C(=O)OC)C(c2cccc(C)c2)N2C(CC(=O)Nc3ccc(OC)cc3)=CSC2=N1 (stereo not given) | 3.16µM*
O=C(C1CCOCC1)N1CCC(c2nc(C3CCOCC3)no2)CC1 | 21.9%
O=C(Nc1ccccc1)N[C@H]1[C@H](O)[C@@H](N2CCCCC2)[C@@H]2OC[C@H]1O2 | -24.8%[44.1 µM]
CCc1cc(=O)n(CC(=O)Nc2ccccc2OC)c(N2CCOCC2)n1 | 11.2µM*
O=C(C1CCN(S(=O)(=O)c2cccc3nonc23)CC1)N1CCN(c2ccccc2)CC1 | i
CN(CCC1CCOCC1)Cc1ccccc1OCC(O)CN1CCSCC1 (stereo not given) | -12.0%
Cc1ccc(C(=O)N2C[C@@H](CO)[C@H](c3ccccn3)C2)nc1 | 25.2%
C[C@]1(CO)[C@H]2Cc3sc(NC(=O)c4cccc(F)c4)nc3[C@@H](CC(=O)NCc3ccco3)[C@]2(C)CC[C@H]1O | 8.91µM*
Cc1ccc(C(=O)NC2CCN(c3cnn(C)c(=O)c3)CC2)cc1C | -4.9%
CCOC(=O)c1c(C)oc2nc(C)nc(N3CCN(c4cccc(C(F)(F)F)c4)CC3)c12 | 10µM*
COC(=O)[C@@H]1Cc2ncn(C(C)C)c2CN1S(=O)(=O)c1ccc(F)cc1 | 6.3%[44.1 µM]
C[C@]1(O)CCN(C(=O)CCc2c[nH]c3ccccc23)C[C@@H]1O | 3.6%
Cc1cccc(Cn2nnc(C(=O)Nc3cc(C)ccc3C)c2N)c1 | 2µM*
Cc1ccc(C)c(NC(=O)Cn2cc(S(=O)(=O)Cc3cccc(Cl)c3)c3ccccc32)c1 | 11.3%
COc1ccccc1CCC(=O)N1CC[C@@H]2CN(S(C)(=O)=O)[C@@H]2C1 | 8.0%
CCCNc1cc(N2CCC(CCC(=O)N3CCN(c4ccccc4F)CC3)CC2)ncn1 | 11.2µM*
Cc1ccc(C)c(N2CCN(C(=O)CCn3ccn4nc5c(c4c3=O)CCCC5)CC2)c1 | -16.2%
CCOC(=O)N1CCC(NC(=O)c2cnn(-c3ccc(F)cc3F)c2C2CCN(C(=O)OC(C)(C)C)CC2)CC1 | 3.55µM*
CO[C@H]1C(=O)N(C2CCN(C(=O)CCn3cccn3)CC2)[C@H]1c1ccncc1 | 38.9%
CC(=O)N1CCN(c2csc3ccc(Cl)cc3c2=O)CC1 | -1.1%
SMILES | Pf Dd2 inh
CC1CCN(S(=O)(=O)c2ccc3c(ccn3CCC(=O)NCc3ccccc3F)c2)CC1 | -10.5%
COc1ccc(OCC(=O)N2CCCC(CNC(=O)c3ccc(F)cc3)C2)cc1 (stereo not given) | -16.0%
CNCc1ccccc1OC | 1.4%[44.1 µM]
CCOC(=O)C1CCN(S(=O)(=O)c2cc3c4c(c2)CC(=O)N4CCC3)CC1 | 10µM*
CCOc1ccc(CC(=O)N2CCC[C@H]2c2nc(-c3ccc(OC)cc3)no2)cc1OCC | i
Cc1ccc(CNC(=O)c2nnn(CC(=O)Nc3cc(C)ccc3C)c2N)cc1 | i
c1cncc(-c2nc(-c3ccc(OC4CNC4)cc3)no2)c1 | 5.01µM*
CNC(=O)c1cc(-c2ccccc2F)cc2c1OCCN2Cc1cccnc1 | -22.4%[44.1 µM]
COc1cc2c(cc1OCc1ccncc1)NC(=O)C21CCN(c2ccccn2)CC1 | i
Cc1ccc(OCC(=O)NCCC2CCN(C(=O)Nc3ccc(F)cc3)CC2)cc1 | 12.6µM*
Cn1c(C(=O)NCCN2CCOCC2)nc2nc(-c3ccccc3)c(Cl)cc21 | i
CCC(=O)N1CCc2cc(S(=O)(=O)CCC(=O)N3CCN(c4ccc(Cl)cc4)CC3)ccc21 | 39.4%
COc1cc(CNC(C)C)ccc1OCC(O)CN1CCSCC1 (stereo not given) | -17.3%
Cc1cc(C(=O)N[C@@H]2CCC[C@@H](C(=O)N(C)Cc3cccnc3)CC(=O)N(C)C2)no1 | 8.8%[44.1 µM]
